Source: PubChem BioAssay (NCI)
Compounds without any hit were thinned out: in the full panel of roughly 83,000, 20% have a hit.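 Percent growth is the endpoint: 0 to 100 indicates growth inhibition (40 means 60% inhibition), 0 means no net growth, and negative values indicate cell death.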 Activity calls are given as the source filed them. How the source made its calls: active means growth percent below 10; inactive means the rest.

How the values were obtained:
Test in all cases: NCI-60 one-dose screen, 48 h (100 = growth as untreated, 0 = no growth, -100 = all killed)
EKVX NSCLC = conditions: 10 µM unless noted
SN12C renal = conditions: 10 µM unless noted
UO-31 renal = conditions: 10 µM unless noted
TK-10 renal = conditions: 10 µM unless noted
ACHN renal = conditions: 10 µM unless noted
CAKI-1 renal = conditions: 10 µM
A498 renal = conditions: 10 µM unless noted
CCRF-CEM leukemia = conditions: 10 µM unless noted
MOLT-4 leukemia = conditions: 10 µM unless noted
SR leukemia = conditions: 10 µM unless noted
RPMI-8226 leukemia = conditions: 10 µM unless noted
OVCAR-8 ovarian = conditions: 10 µM unless noted
OVCAR-5 ovarian = conditions: 10 µM unless noted
OVCAR-4 ovarian = conditions: 10 µM unless noted
SK-OV-3 ovarian = conditions: 10 µM unless noted
IGROV1 ovarian = conditions: 10 µM unless noted
HS 578T breast = conditions: 10 µM unless noted
NCI/ADR-RES ovarian = conditions: 10 µM unless noted
SK-MEL-2 melanoma = conditions: 10 µM unless noted
OVCAR-3 ovarian = conditions: 10 µM unless noted

Measured: growth

CC(=O)c1sc(Nc2cccc(Nc3nc(C)c(C)s3)c2)nc1C
inactive: EKVX NSCLC 68.8% | SN12C renal 55% | UO-31 renal 32.2% | TK-10 renal 53.6% | ACHN renal 36.5% | CAKI-1 renal 28.1% | A498 renal 27.7% | CCRF-CEM leukemia 61.2% | MOLT-4 leukemia 38.3% | SR leukemia 38.5% | RPMI-8226 leukemia 67.9% | OVCAR-8 ovarian 43.4% | OVCAR-5 ovarian 83.5% | OVCAR-4 ovarian 51.5% | SK-OV-3 ovarian 25.8% | IGROV1 ovarian 26.4% | HS 578T breast 52.7% | NCI/ADR-RES ovarian 55.6%

C=CCn1c(SCC(=O)Nc2cccc(C(=O)/C=C/c3ccc(Cl)cc3)c2)nc2ccccc2c1=O
active: RPMI-8226 leukemia 9.15%
inactive: EKVX NSCLC 99.5% | SN12C renal 86.2% | UO-31 renal 67.6% | TK-10 renal 96.4% | ACHN renal 90.6% | CAKI-1 renal 76.8% | A498 renal 78% | CCRF-CEM leukemia 96.6% | MOLT-4 leukemia 94% | SR leukemia 21% | OVCAR-8 ovarian 95% | OVCAR-5 ovarian 97.9% | OVCAR-4 ovarian 87.6% | SK-OV-3 ovarian 110% | IGROV1 ovarian 96.4% | HS 578T breast 87.3% | NCI/ADR-RES ovarian 91%

C=C(C)C(=O)O[C@H]1C[C@@]2(C)OC(=CC2=O)/C(C)=C\[C@H]2OC(=O)C(=C)[C@H]12
inactive: EKVX NSCLC 21.1% | A498 renal 21% | OVCAR-4 ovarian 36.1% | SK-OV-3 ovarian 77% | HS 578T breast 21.9% | NCI/ADR-RES ovarian 15.7%
active: SK-MEL-2 melanoma -28% | UO-31 renal -88.9% | TK-10 renal -76.3% | ACHN renal -11.7% | CAKI-1 renal 5.49% | CCRF-CEM leukemia -31.8% | MOLT-4 leukemia -4.17% | SR leukemia -19.6% | RPMI-8226 leukemia -15.3% | OVCAR-8 ovarian 4.8% | OVCAR-5 ovarian -56.4% | IGROV1 ovarian 7.34% | OVCAR-3 ovarian -72.1%

CC1OC(O[C@@H]2[C@H](O)C(CO)OC(O[C@H]3COC(O[C@H]4CC[C@]5(C)[C@H]6CC[C@]78OC[C@@]9(CCC(C)(C)C[C@H]97)[C@H](O)C[C@@]8(C)[C@]6(C)CC[C@H]5C4(C)C)[C@@H](OC4OC(CO)[C@@H](O)[C@@H](O)[C@@H]4O)[C@@H]3O)[C@H]2OC2OC[C@@H](O)[C@@H](O)[C@@H]2O)[C@@H](O)[C@@H](O)[C@H]1O (stereo partly specified)
active: SK-MEL-2 melanoma -81.4% | EKVX NSCLC -64% | UO-31 renal -90.8% | TK-10 renal -93.8% | ACHN renal -92.5% | CAKI-1 renal -95.9% | A498 renal -86.5% | CCRF-CEM leukemia -60% | MOLT-4 leukemia -61.1% | SR leukemia -51.3% | RPMI-8226 leukemia -46.3% | OVCAR-8 ovarian -69% | OVCAR-5 ovarian -69% | OVCAR-4 ovarian -74.1% | SK-OV-3 ovarian -94.3% | IGROV1 ovarian -66.3% | OVCAR-3 ovarian -89.8% | HS 578T breast -54.4% | NCI/ADR-RES ovarian -44.2%

CCN1C(=O)N(CC)C2C1NN=C1SC(c3ccccc3)=CC(=O)N12 (stereo unspecified)
inactive: EKVX NSCLC 45.6% | SN12C renal 36.7% | UO-31 renal 43.3% | TK-10 renal 62.8% | ACHN renal 45.2% | CAKI-1 renal 37.5% | CCRF-CEM leukemia 13.2% | MOLT-4 leukemia 18.2% | SR leukemia 16.2% | OVCAR-8 ovarian 18.2% | OVCAR-5 ovarian 29.1% | OVCAR-4 ovarian 72.5% | SK-OV-3 ovarian 42.2% | IGROV1 ovarian 41.4% | NCI/ADR-RES ovarian 19.2%
active: A498 renal -7.16% | RPMI-8226 leukemia 4.35% | HS 578T breast 3.22%

Cc1csc(Nc2cccc(Nc3nc(C)cs3)c2)n1
inactive: EKVX NSCLC 61.4% | SN12C renal 88.2% | UO-31 renal 67.1% | TK-10 renal 101% | ACHN renal 75.4% | CAKI-1 renal 78.1% | A498 renal 47.3% | CCRF-CEM leukemia 89% | MOLT-4 leukemia 70.8% | SR leukemia 63.9% | RPMI-8226 leukemia 62.3% | OVCAR-8 ovarian 82.7% | OVCAR-5 ovarian 92% | OVCAR-4 ovarian 66.8% | SK-OV-3 ovarian 98.7% | IGROV1 ovarian 76.6% | HS 578T breast 85.3% | NCI/ADR-RES ovarian 66.9%

Cc1cc(-c2ccc3nc(N)sc3c2)nc2ccc3[nH]ncc3c12
inactive: SN12C renal 32% | UO-31 renal 51.4% | TK-10 renal 50.1% | ACHN renal 40.7% | CAKI-1 renal 20.3% | CCRF-CEM leukemia 27.1% | MOLT-4 leukemia 33.2% | SR leukemia 13.7% | RPMI-8226 leukemia 39.6% | OVCAR-8 ovarian 41.2% | OVCAR-5 ovarian 57.6% | OVCAR-4 ovarian 61.6% | SK-OV-3 ovarian 31.5% | IGROV1 ovarian 33.6% | NCI/ADR-RES ovarian 13.6%
active: SK-MEL-2 melanoma -3.92% | A498 renal -9.07% | HS 578T breast 6.21%

CS(=O)(=O)c1nccc(-c2c(-c3ccc(F)c(OCCc4ccc(F)cc4)c3)nc3sccn23)n1
active: EKVX NSCLC -66.3% | UO-31 renal -51.8% | SR leukemia 0.201% | RPMI-8226 leukemia -43.2% | IGROV1 ovarian -64.9%
inactive: SN12C renal 62.4% | TK-10 renal 84.8% | ACHN renal 45.2% | CAKI-1 renal 44.7% | A498 renal 29.1% | CCRF-CEM leukemia 56.4% | MOLT-4 leukemia 14.4% | OVCAR-8 ovarian 69.8% | OVCAR-5 ovarian 93.2% | OVCAR-4 ovarian 51.2% | SK-OV-3 ovarian 84.5% | HS 578T breast 35.5% | NCI/ADR-RES ovarian 81.3%
